Bioassay records: PubChem BioAssay, National Center for Advancing Translational Sciences (NCATS)
TDP1 cell noCPT: qHTS for Inhibitors of human tyrosyl-DNA phosphodiesterase 1 (TDP1): qHTS in cells in absence of CPT; 15% of 420,000 active; DT40 Tdp1-/- hTDP1 cells, no CPT, ATP luminescence, 48 h; Potency, µM (doses to about 46.2 µM), without a hit: top-dose activity change, negative = growth inhibition, actives largely listed as inhibitors; note: % is set by controls: 0 for no effect and ±100 for the full control effect; nearly all actives have a fitted effect of over 55% in size
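Luminescent ATP content (CellTiter-Glo) served as the growth readout. Knockout chicken DT40 cells expressing human TDP1 were exposed to compounds without camptothecin for a minimum 48 hr at 37 °C.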
HT1080-NT tox: kills 2HG-producing HT-1080-NT fibrosarcoma cells | HT-1080-NT fibrosarcoma viability, CellTiter-Glo ATP luminescence, 48 h | 1.6% of 360,000 active | Potency, µM (highest dose often 46.1 µM), for inactives: at the top dose activity, negative = less viability, actives largely listed as cytotoxic;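 note: NT is the 2HG producing partner of a matched IDH1 knockdown line; 0% = DMSO-treated cells and -100% = media-only wells without cells; nearly all actives have a fitted effect of over 55% in size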
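Read-out is CellTiter-Glo luminescence after 10 minutes at room temperature, following 48 hours' compound treatment of HT-1080-NT cells (750 cells/well, RPMI, 5% FBS, 37 degrees C).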
TDP1 cell CPT: growth inhibition of DT40 Tdp1-/-;hTDP1 cells with camptothecin (screen for TDP1 inhibitors); chicken DT40 Tdp1-/-;hTDP1 cells + 20 nM CPT, ATP luminescence, 48 h; Potency, µM (series often up to 46.2 µM), for the others: top-dose activity change, negative = growth inhibition, actives largely listed as inhibitors; 12% of 420,000 active; note: % is set by controls: 0 for no effect and ±100 for the full control effect; nearly all actives have a fitted effect of over 55% in size
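Cell growth measured by CellTiter-Glo luminescence after a minimum 48 h, 37 C compound exposure with 20 nM CPT in Tdp1-knockout DT40 cells stably expressing hTDP1, seeded 400/well; qHTS titration format.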
HepG2 viability: HepG2 cytotoxicity, counter-screen for TGF-b inhibitors. HepG2 CAGA-GFP viability, ATP luminescence, 18 h. Potency, µM (highest dose often 46.1 µM), inactives show at the highest dose activity change, negative = cytotoxicity, actives largely listed as cytotoxic. 0.76% of 410,000 active. AID 588856
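HepG2 CAGA-GFP cells (1000/well, DMEM with 1% FBS) received compound, then TGF-beta at 500 pg/mL final, and were incubated 18 hours at 37 degrees C. Viability was read by CellTiter-Glo luminescence. Media-only wells were set as complete cell-killing and DMSO as no toxicity.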
TGFb inhibitor: inhibitors of TGF-b signaling; HepG2 CAGA-GFP TGF-b/SMAD3 reporter, GFP fluorescence, 18 h; TGF-beta stimulated, 500 pg/mL final; AID 588855; Potency, µM (highest dose often 46.1 µM), for the others: at the highest dose activity, negative = inhibition, actives largely listed as inhibitors; 1.2% of 410,000 active; note: % is set by controls: 0 for no effect and ±100 for the full control effect; nearly all actives have a fitted effect of over 65% in size
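HEPG2 CAGA-GFP, 1000 cells/well; 2 h settle, 37 C; cpd via pin tool; TGF-b 500 pg/mL final; 18 h, 37 C; GFP imaging ex488/em500-530; %Activity normalised to -TGF-b and +DMSO controls; CRC fit, curve class.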
HT1080 IDH1KD tx: kills HT-1080 cells with IDH1 knockdown. HT-1080 IDH1 knockdown viability, ATP luminescence, 48 h. Potency, µM (doses to about 46.1 µM), for the others: at the highest dose activity, negative = toxicity, hits mostly cytotoxic. 2% of 360,000 active;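 note: 0% = DMSO wells and -100% = cell-free medium wells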
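Viability of IDH1-knockdown HT-1080 fibrosarcoma cells was assessed by CellTiter-Glo after 48 h at 37 °C with titrated compound; concentration-effect curves were classified by fit quality and response size.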
* hit, by the source's call; ? = inconclusive; nt = no result shown; ! = not active in a repeat; [ ] = another dose, or the depositor's remark. A selection: hits, their analogues and other compounds. The true share with any hit is near 17%. Calls come from the whole dose curve; as a rule, active = well fitted curve in the direction sought with a large enough effect; inconclusive = small, poorly fitted or top-dose-only effect, or another doubt; inactive = no such curve, though single readings can be large; an effect the other way counts as inactive or inconclusive. Potency is the fitted concentration of half-maximal effect.

SMILES	TDP1 cell noCPT	HT1080-NT tox	TDP1 cell CPT	HepG2 viability	TGFb inhibitor	HT1080 IDH1KD tx
O=C(COc1ccc(Cl)cc1)N(c1ccccc1Cl)C1CN2CCC1CC2 (configuration not stated)	16.4µM*	?	23.1µM*	-19.6%	?	16.4µM*
Cc1ccccc1OCC(=O)N1CCN(CCc2ccccn2)CC1	-2.1%	nt	2.6%	-0.4%	-12.2%	nt
Cc1nn(C(C)(C)C)c(C)c1/C=N/OC(=O)Nc1ccc(Cl)c(Cl)c1	16.4µM*	-4.1%	14.6µM*	-78.2%	17.8µM*	-4.4%
Cc1ccc2c(c1)N(C(C)C(=O)N1CCC3(CC1)OCCO3)C(=O)CO2 (configuration not stated)	7.7%	11.7%	-14.4%	9.2%	32.9%	-1.0%
CN1CC2([N+](=O)[O-])CC=C(Cl)C([N+](=O)[O-])(C1)C2 (configuration not stated)	0.6%	21.3%	0.1%	2.7%	17.6%	10.0%
O=C(c1ccc(-c2ccccc2)cc1)C1CCCN(Cc2ccn[nH]2)C1 (configuration not stated)	?	-4.4%	?	-31.5%	-4.6%	-9.9%
CN(C)C(=O)Oc1cccc(NC(=O)N2CCOCC2)c1	-3.4%	5.8%	-19.1%	0.6%	-1.8%	3.9%
CC(C)c1ccc2nc3sc(C(=O)N4CCc5ccccc5C4)c(N)c3cc2c1	?	?	?	-16.5%	44.6%	?
Cc1cccc(Cn2cccc(C(=O)Nc3ccc(F)cc3F)c2=O)c1	?	nt	-26.1%	-1.5%	-0.9%	nt
Nc1nnc(Sc2ncccc2[N+](=O)[O-])s1	16.4µM*	14.6%	?	-8.3%	0.3%	12.1%
CCC(c1nnnn1-c1ccc2c(c1)OCCO2)N1CCC2(CC1)C(=O)NCN2c1ccccc1 (configuration not stated)	18.4µM*	-23.4%	18.4µM*	-34.8%	?	-20.8%
COC(=O)C1=C(c2cccc(OCc3ccccc3)c2)C[C@@H]2CC[C@H]1N2C(=O)NCc1ccc(OC)c(OC)c1	14.6µM*	-0.8%	16.4µM*	3.0%	1.9%	-21.1%
CNC(=O)O/N=C/C(C)(C)S(C)=O (configuration not stated)	10.2%	nt	7.5%	-5.1%	-3.1%	nt
OCCNc1c2c(nc3ccccc13)CCCC2	-32.1%	3.0%	-8.2%	-1.5%	1.3%	12.5%
O=C(c1ccc2c(c1)ncn2C1CCCCC1)N1CCC2(CC1)OCCO2	4.61µM*	?	6.51µM*	-4.9%	16.8%	?
CCOc1cc2c(cc1OCC)-n1cccc1C(c1ccc(F)cc1)NC2 (configuration not stated)	?	-15.6%	?	-35.1%	?	-7.7%
CCC1C(=O)OC[C@H]1Cc1cncn1C (some centres not stated)	-5.7%	nt	5.3%	nt	nt	nt
C=CCN(CC=C)Cc1c[nH]c2ccccc12	?	-18.5%	11.6µM*	0.7%	0.2%	-4.9%[9.24 µM]
CSCCC(c1nnnn1C1CCCC1)N1CCC(n2c(=O)[nH]c3ccccc32)CC1 (configuration not stated)	23.1µM*	2.8%	?	9.8%	1.1%	1.3%
C=C(C)C1Cc2c(ccc3c2OC2COc4cc(OC)c(OC)cc4C2C3=O)O1 (configuration not stated)	0.103µM*	nt	0.0517µM*	nt	nt	nt
CC(C)NC(=O)C(C)N1CCN(S(=O)(=O)c2ccc3ccccc3c2)CC1 (configuration not stated)	14.6µM*	-4.8%	18.4µM*	13.2%	-0.5%	-1.3%
Cc1ccc(S(=O)(=O)N(C)N=O)cc1	-18.6%	22.8%	-14.6%	-18.5%	1.4%	1.7%
CNCC[C@H](Oc1cccc2ccccc12)c1cccs1	23.1µM*	?	16.4µM*	12.6µM*!	?	?
COc1ccc(C(c2nnnn2Cc2ccccc2)N2CCC(n3c(=O)[nH]c4ccccc43)CC2)cc1 (configuration not stated)	16.4µM*	?	18.4µM*	0.8%	?	?
CCOC(=O)c1ccccc1NC(=O)N(Cc1ccc(CC)cc1)Cc1cn[nH]c1-c1ccc(OC)cc1	14.6µM*	nt	?	-10.5%	?	nt
SMILES	TDP1 cell noCPT	HT1080-NT tox	TDP1 cell CPT	HepG2 viability	TGFb inhibitor	HT1080 IDH1KD tx
Clc1cccc(CNCCc2c[nH]c3ccccc23)c1	?	18.4µM*	?	-4.3%	-8.6%	16.4µM*
CC1(C)C[C@H]2C=C(C=O)[C@]3(C=O)C[C@]3(C)[C@H]2C1	0.82µM*	16.4µM*	0.92µM*	10µM*	?	11.6µM*
Nc1c(C(=O)Nc2ccc(OC(F)(F)F)cc2)sc2nc3c(cc12)N1CCC3CC1	18.4µM*	nt	16.4µM*	-16.9%	-24.8%	nt
Cc1cc(C(=O)OCC(=O)Nc2cccc(F)c2)c(C)n1C1CC1	-0.8%	0.2%	?	0.1%	-5.5%	0.0%
COC(=O)C1=C(c2cccc(OCc3ccccc3)c2)C[C@@H]2CC[C@H]1N2C(=O)NCc1ccc(Cl)cc1	?	-3.1%	?	-0.1%	-13.2%	-15.6%
NC(CO)Cc1ccccc1 (configuration not stated)	-20.9%	nt	-7.2%	nt	nt	nt
O=C(CCCc1nc(-c2ccc(Cl)cc2)no1)NCC1CCCO1 (configuration not stated)	18.4µM*	-12.6%	?	-4.2%	-7.9%	-5.7%
CC(C)c1nn2c(=O)cc(COC(=O)Cc3ccccc3)nc2s1	-5.1%	nt	-7.7%	8.4%	1.0%	nt
O=C(Cn1c(=O)oc2cc(S(=O)(=O)N3CCCCCC3)ccc21)NCc1ccccc1Cl	7.31µM*	nt	9.2µM*	-43.1%	?	nt
COc1ccc(-n2c(-c3ccccc3F)nc3ccccc3c2=O)cc1	20.6µM*	9.1%	?	24.5%	9.8%	5.6%
CCCSc1cc(OC)c(CCN)cc1OC	2.91µM*	nt	1.84µM*	nt	nt	nt
O=[N+]([O-])c1cccc2c([N+](=O)[O-])cccc12	?	-1.3%	-4.2%	-5.5%	-3.2%	16.2%
CCCCOc1ccc(Cn2c(=O)oc3ccccc32)cc1	?	0.5%	?	-0.3%	3.7%	-5.4%
NNc1ccccc1	0.8%	nt	-12.8%	nt	nt	nt
